About 45 (2%) of roughly 2,500 compounds were called active. Cut-off read from the data, not from the text of the source: active = inhibition mostly above about 45% (no sharp cut-off); inactive = mostly below about 37%. Only a selection was taken, and actives are over-represented in it overall.

For 59 compounds, inhibition and outcome results are on record in PubChem BioAssay AID1794835 (Parasite Biology Lab, Institute for Biomedicine and …, 2023).

A short description of this experiment: anti-Giardia activity of synthetic compounds – Compounds Australia Scaffold Library subset, 24/48 h, primary screen (AID 1794835).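 For inhibition: 0% = parasite counts in DMSO vehicle wells.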 The note with it: Giardia lamblia BRIS/91/HEPU/1279 trophozoite counts, imaging, at 10 µM.
Where [1] appears, read: measured here: growth inhibition at 24 h, stronger effect = higher value.

Usually inhibition stands for the drop in the measured response relative to a control, in per cent. With `COCC(=O)N1CCC(Oc2ncccc2C(=O)N(C)C)CC1`, the inhibition (stronger effect = higher value) is 4.8% (inactive).
For the compound `O=C(c1ccc(F)cc1)N1CCN(c2nc3cc(Br)ccc3n3cccc23)CC1`, the inhibition entry is “inactive”.
Same read-out and setting: the result for `COc1cc(S(=O)(=O)N2CCN=C2Cc2ccccc2)c(OC)cc1Cl` reads “inactive”.
For the compound `O=C(c1ccc2nc[nH]c2c1)N1CCN(Cc2cccc(Cl)c2)CC1`, the call was inactive. Besides, under setting [1], the inhibition worked out at 6%.
For the compound `CCCC(=O)Nc1nnc(S(=O)(=O)N(C)Cc2ccco2)s1`, the inhibition entry was “inactive”.
The same measure, in the same setting: the result for `Cc1noc2ncc(C(=O)N3CCN(CCO)CC3)cc12` reads “inactive”.
Take `O=C(NC1CCCCC1)c1nc(Nc2ccccc2)c2ccccc2n1`: the inhibition reads like this: (stronger effect = higher value) 73.1% (active); under setting [1], 59.6%.
The corresponding values for `O=C(NC1CCCCC1)c1cc(-c2ccco2)nc2ccccc12` are 20.8% (inactive) and 17.2%.
Turning to `O=C(c1nc(Nc2ccc(F)cc2)c2ccccc2n1)N1CCCCCC1`, the inhibition entry is “inactive”.
Consider `CCC(OC1CCCC1)C(=O)N1CCN(c2nccn2C)CC1` (stereo not given), for which the call was inactive. Under setting [1], this compound showed an inhibition of 9.4%.
`CC(=O)Nc1cc(C(=O)NCCCN2CCC(C)CC2)ccc1S(=O)(=O)c1ccc(Cl)cc1`: the inhibition reads like this: (stronger effect = higher value) 23.9% (inactive); under setting [1], 5%.
The corresponding values for `Cc1csc(-c2cc(S(=O)(=O)N3c4ccccc4CC3C)c(C)n2C)n1` (stereo not given) are 63.6% (active) and 22.6%.
With `CCCNS(=O)(=O)c1cc(-c2nc(-c3cccc(Cl)c3)cs2)n(C)c1C`, the inhibition runs as follows: (stronger effect = higher value) 32.9% (inactive); under setting [1], 21.9%.
The corresponding values for `Cc1nn(Cc2csc(-c3ccsc3)n2)c(C)c1S(=O)(=O)N1CCc2ccccc21` are 7.1% (inactive) and 12.8%.
Turning to `CN(Cc1ccccc1)C(=O)c1cccc2c1CCN2C(=O)Nc1ccccc1`, the compound was classed as inactive. Further, the inhibition under setting [1] amounted to 2.8%.
Regarding `CCc1c(C2CCN(C(=O)C3COc4ccccc4O3)CC2)noc1N` (stereo not given), the inhibition entry is “inactive”.
As to `Cc1ccc(NC(=O)N2CCCC(C)(C(=O)NCc3ccc(F)cc3)C2)cc1` (stereo not given), the inhibition result is “inactive”.
Consider `Cc1ccc(C(=O)Nc2cc(-c3nc(C)cs3)sc2C)cc1`, for which the inhibition (stronger effect = higher value) is 56.1% (active) and the inhibition under setting [1] came to 28%.
On to `Cc1csc(-c2ccc(CNC(=O)c3cncc(Br)c3)cc2)n1`, for which the inhibition result is “inactive”.
As for `COc1ccc(C(=O)Nc2cc(-c3nc(C)cs3)sc2C)cc1OC`, the inhibition runs as follows: (stronger effect = higher value) 27.2% (inactive); under setting [1], 11.4%.
Turning to `O=C(c1cc(Cl)c[nH]1)N1CCCN(Cc2cscn2)CC1`, the inhibition entry is “inactive”.
Still for that read-out and setting: with `Cc1noc2nc(-c3ccccc3F)cc(C(=O)N3CCCC3c3nnc4ccccn34)c12` (stereo not given) the entry was “inactive”.
Turning to `O=C1CCCc2cc(S(=O)(=O)N3CCN(c4ccccc4)CC3)ccc2N1`, the inhibition is 19.1% (inactive) (stronger effect = higher value) and 8.5% under setting [1].
In the case of `CC1(c2ccco2)NC(=O)N(Cc2cn(-c3ccccc3)nc2-c2ccccc2)C1=O` (stereo not given), the inhibition entry was “inactive”.
For the compound `Cc1sc2cc(C(=O)NC(C)(C)C)[nH]c2c1CN1CCOCC1`, the inhibition is 2.4% (inactive) (stronger effect = higher value) and 3% under setting [1].
The corresponding values for `COc1ccc(CNC(=O)c2[nH]c3cc(C)sc3c2CN2CCCC2)cc1` are 35.5% (inactive) and 10.1%.
Consider `Cc1cc2[nH]c(C(=O)Nc3ccccc3C)c(CN3CCOCC3)c2s1`, for which the inhibition reads like this: (stronger effect = higher value) 97.7% (active); under setting [1], 94.7%.
On to `Cc1ccc(S(=O)(=O)N2CCc3nc(N4CCOCC4)[nH]c(=O)c3CC2)cc1C`, for which the inhibition result was “inactive”.
On the same count and under the same terms, the result for `Cc1cc(C)c(S(=O)(=O)N2CCN(C)c3ccccc32)c(C)c1` reads “inactive”.
`CCc1nnc(-c2nnc(NCc3ccc4c(c3)OCO4)c3ccccc23)o1`: the compound was called inactive. Under setting [1], this compound returned an inhibition of 3%.
For the compound `CCOC(=O)c1ccc(S(=O)(=O)Nc2cccc(-c3nnc(-c4ccccc4)o3)c2)cc1`, for the setting “stronger effect = higher value”, the inhibition is 2.3% (inactive).
As to `O=S(=O)(Cc1ccccc1)Nc1cccc(-c2nnc(Cc3ccc4c(c3)OCO4)o2)c1`, the inhibition runs as follows: (stronger effect = higher value) 46.9% (active); under setting [1], 17.2%.
As for `c1cnc(N2CCN(c3ncnc4nc[nH]c34)CC2)nc1`, the inhibition (stronger effect = higher value) is 0.6% (inactive).
Regarding `O=C(CN1C(=O)CCCc2ccccc21)NCCc1ccco1`, the inhibition entry was “inactive”.
Turning to `Cc1cc(-c2cc(C(=O)Nc3ccc(N4CCN(C)CC4)nc3)c3cnn(C(C)C)c3n2)c(C)o1`, the inhibition is, setting by setting: (stronger effect = higher value) 98.2% (active); under setting [1], 95.9%.
Regarding `CC1CN(C(=O)c2cc(C3CC3)nc3c2cnn3C(C)C)CC(C)O1` (stereo not given), the inhibition result is “inactive”.
Take `Cc1cc(-c2cc(C(=O)Nc3c(C)n(C)n(-c4ccccc4)c3=O)c3cnn(C(C)C)c3n2)c(C)o1`: the outcome was inactive. The same compound returned an inhibition under setting [1] of 2%.
In the case of `NC(=O)c1nonc1N`, the inhibition entry was “inactive”.
Still for that read-out and setting: the result for `Cc1ccc(CNC(=O)c2cc(-c3ccc(C)c(C)c3)n(C3CCS(=O)(=O)C3)n2)cc1` (stereo not given) reads “inactive”.
With `Cn1cc2c(n1)c(=O)n(Cc1ccccc1)c(=O)n2CC(=O)Nc1cccc(F)c1`, the inhibition (stronger effect = higher value) was 62.8% (active) and the inhibition under setting [1] was 30.6%.
As to `Cc1nc2c(c(=O)n1CC(=O)Nc1cccc(F)c1)CCN(Cc1ccccc1)C2`, the result was inactive. In addition, under setting [1], the inhibition was found to be 12%.
As to `Cn1cc2c(n1)c(=O)n(Cc1ccccc1)c(=O)n2CC(=O)Nc1ccc2c(c1)OCCO2`, the inhibition result was “inactive”.
With `Brc1ccc(-c2nc(-c3ccc4c(c3)ncn4C3CCCC3)no2)o1`, the inhibition result is “inactive”.
Take `Cc1ccccc1NC(=O)c1c(C)oc2ncnc(N3CCCCC3)c12`: the inhibition is, setting by setting: (stronger effect = higher value) 15.9% (inactive); under setting [1], 14.5%.
On to `Cc1ccc(C(=O)N2CCN(S(=O)(=O)N3CCN(C)CC3)CC2)o1`, for which the inhibition result was “inactive”.
For the compound `N=C1C(=C2Nc3ccccc3S2)CC(=O)N1C1CC1`, the compound was classed as inactive. The same compound yielded an inhibition under setting [1] of 2.5%.
For `COc1ccc(C(=O)N2c3ccccc3NC(=O)CC2C)cc1OC` (stereo not given), the call was inactive. In addition, the inhibition under setting [1] was found to be 2.2%.
Consider `COc1ccc(C)cc1N1C(=N)C(=C2Nc3ccccc3S2)C(c2ccccc2)C1=O` (stereo not given), for which the inhibition reads like this: (stronger effect = higher value) 96.7% (active); under setting [1], 90.2%.
For `CCN(CC)CCCN1C(=O)C(O)=C(C(=O)c2cc3cccc(OC)c3o2)C1c1ccncc1` (stereo not given), the inhibition entry was “inactive”.
The same measure, in the same setting: with `CCOc1cc(C)ccc1NC(=O)N1CCC12CCC2` the entry was “inactive”.
With `CCn1cc(CN2CCCN(C(=O)c3cc(C4CC4)on3)CC2)cn1`, the compound was called inactive. The inhibition under setting [1] came to 1.1%.
Take `Cc1ccc(C(=O)Nc2ccc3c(c2)Oc2ccccc2C(=O)N3C)cc1`: the inhibition was 96.8% (active) (stronger effect = higher value) and 90.3% under setting [1].
In the same order, the values of `CCOc1ccc(C(=O)Nc2ccc3c(c2)N(C(C)C)C(=O)c2ccccc2O3)cc1` are 33.8% (inactive) and 18.7%.
In the same order, the values of `CN1C(=O)c2cc(NC(=O)c3ccc4c(c3)OCO4)ccc2N2CCN=C12` are 31.6% (inactive) and 11.7%.
With `O=C(NCc1cccc(F)c1)C1CCCN(c2nc3ccccc3n3cccc23)C1` (stereo not given), the result was inactive. The inhibition under setting [1] amounted to 2.2%.
For the compound `CNC(=O)N1C[C@@H](CN(C)C)[C@@H](C2CCN(Cc3ccccn3)CC2)C1`, the inhibition result was “inactive”.
For the compound `CCCCNC(=O)Cn1c(=O)c2c(C)cc(C)nc2n(-c2ccccc2)c1=O`, under “stronger effect = higher value”, the inhibition was 4.4% (inactive).
With `Cc1ccccc1NC(=O)Cn1ccc2sccc2c1=O`, the inhibition (stronger effect = higher value) was 19.9% (inactive).
Regarding `Cc1ccc(-n2c(=O)c3c(cnn3C)n(CC(=O)Nc3ccccc3C)c2=O)cc1`, the inhibition runs as follows: (stronger effect = higher value) 76.9% (active); under setting [1], 53.9%.
